Compound activity: PubChem BioAssay, National Center for Advancing Translational Sciences (NCATS)
Rows were chosen to be rich in hits. Some 2.4% of all compounds tested hit in one or more screens of this group.
GLP-1R inv ag = inverse agonists of human GLP-1 receptor | P43220 | HEK293 GLP-1R CRE-luciferase, luminescence, 24 h; GLP-1R form is constitutively active | Potency, µM (highest dose often 38.3 µM), for inactives: top-dose activity change, negative = inhibition, most hits filed as inhibitors | hit rate 1.6% among 410,000 | AID 624417; note: potency is the fitted concentration of half-maximal effect; % is set by controls: 0 for no effect and ±100 for the full control effect; nearly all actives have a fitted effect of over 55% in size
Target sequence (P43220 whole entry, looked up): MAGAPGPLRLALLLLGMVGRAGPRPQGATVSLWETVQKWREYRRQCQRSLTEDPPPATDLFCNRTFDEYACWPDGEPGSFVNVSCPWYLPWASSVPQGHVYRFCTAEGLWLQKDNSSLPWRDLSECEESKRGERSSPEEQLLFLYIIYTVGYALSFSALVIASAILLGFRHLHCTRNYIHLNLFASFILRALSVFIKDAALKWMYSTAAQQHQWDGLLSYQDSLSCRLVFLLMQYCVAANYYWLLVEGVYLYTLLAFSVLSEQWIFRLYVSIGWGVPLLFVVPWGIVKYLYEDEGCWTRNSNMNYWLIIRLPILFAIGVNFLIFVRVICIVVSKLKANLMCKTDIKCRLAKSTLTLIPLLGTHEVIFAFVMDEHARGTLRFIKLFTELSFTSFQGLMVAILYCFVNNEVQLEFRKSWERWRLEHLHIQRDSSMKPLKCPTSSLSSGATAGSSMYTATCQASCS
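Assay principle: reduced luminescence from a cAMP-responsive reporter in HEK293 cells co-expressing a constitutively active GLP-1R. Conditions: 24 hr compound incubation, 37 deg C, 5% CO2.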
TRHR enhancer = allosteric enhancers of human TRH receptor; TRHR cells, fluo-8 calcium fluorescence, EC20 TRH enhancement; hit rate 0.66% among 360,000; P34981; AID 493056; enhancement, % at 2 µM; in the data active = enhancement above about 30%; note: 0% is about no effect
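Enhancer read-out: after compound pinning and an initial kinetic agonist-mode read, an EC20 of TRH (10 nM final) was injected and fluo-8 calcium signal (Ex 480/Em 530) followed at 1 s/cycle for 100 cycles in TRHR-expressing cells.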
GLP1R ag = activates the human GLP-1 receptor; P43220; HEK293 GLP-1R CRE-luciferase, luminescence, 4-6 h; cells express a hypersensitive GLP-1R form; Potency, µM (titrated, usually from 45.6 µM), for the others: top-dose activation, usual class: activators; hit rate 0.007% among 380,000; AID 624172; note: potency is the fitted concentration of half-maximal effect; % of control where 0% means no effect
HEK293 tox = cytotoxic in the GLP-1 receptor inverse agonist counter-screen | HEK293 cAMP-luciferase reporter cells, luminescence, 24 h | Potency, µM (highest dose often 38.3 µM), without a hit: at the highest dose activity change, negative = inhibition, hits mostly inhibitors | hit rate 0.13% among 410,000;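 note: loss of luciferase light is scored as toxicity; potency is the fitted concentration of half-maximal effect; % is set by controls: 0 for no effect and ±100 for the full control effect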
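MLSMR compounds, 24 hr on cells at 37 deg C/5% CO2; luminescence after luciferase reagent (12 min RT). Inhibition counted as the undesired cytotoxic outcome.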
PTHR1 agonist = agonists of human PTHR1 parathyroid hormone receptor; AID 743266; hit rate 0.075% among 410,000; HEK293 GP2 PTHR1 cells, GloSensor cAMP luminescence, 1 h; Potency, µM (top dose mostly 115 µM), for the others: at the highest dose activation, actives largely listed as activators; note: potency is the fitted concentration of half-maximal effect; nearly all actives have a fitted effect of over 55% in size
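HEK-293-derived GP2 cells expressing PTHR1 and a GloSensor cAMP reporter, 3,000/well, plated overnight, given luciferin plus IBMX (each 0.5 mM as added) for 1 h at 37 °C, then compound for 1 h at 37 °C. Luminescence was read after 15 min at room temperature.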
TRHR ag = activates the human TRH receptor; TRHR cells, calcium flux fluo-8, FDSS agonist mode; hit rate 0.18% among 360,000; activation, % at 2 µM; in the data active = activation above about 30%; note: 0% is about no effect
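Steps: seed TRHR cells overnight; add fluo-8 no-wash Ca dye, RT 30 min–1.5 h; record 10 s baseline; pin-transfer compounds; monitor fluorescence 1 cycle/s for the agonist window. Calcium increases flag candidate agonists.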
* marks the source's active call; other numbers are inactive results; i = inactive; ? = inconclusive; / = no result given; [ ] = remark or other dose. Unless noted, calls come from the whole dose curve; as a rule, active = well fitted curve in the direction sought with a large enough effect; inconclusive = small, poorly fitted or top-dose-only effect, or another doubt; inactive = no such curve, though single readings can be large; an effect the other way counts as inactive or inconclusive.

SMILES	GLP-1R inv ag	TRHR enhancer	GLP1R ag	HEK293 tox	PTHR1 agonist	TRHR ag
COc1ccccc1N1CCN(C(=O)c2cnc(N3CCCCC3)c3ccccc23)CC1	3.55µM*	-2.3	/	?	-13.1%	-0.4
CCc1cccc(C)c1NC(=O)CSc1nc(-c2ccccc2F)nc2nc[nH]c12	0.6%	-3.0	-0.3%	-1.0%	i	0.5
O=C(NC(=O)N1CCN(c2cccc(Cl)c2)CC1)c1ccc(Cl)cc1	3.16µM*	-2.4	-16.7%	5.1%	-49.5%	3.2
O=C(c1ccc(-c2nc3ccccc3s2)s1)N1CCOCC1	1.26µM*	-2.8	-5.1%	0.6%	-28.9%	-0.1
O=C(Cc1ccccc1Cl)Nc1cccc(S(=O)(=O)N2CCCCCC2)c1	?	3.4	20.0%	1.3%	-24.1%	2.1
O=C(O)COCCN1CCN([C@@H](c2ccccc2)c2ccc(Cl)cc2)CC1	/	/	-6.1%[19.8 µM]	/	/	/
CCCc1ccc(C(=O)NNc2cccc(C)c2)cc1	2.82µM*	-0.9	11.5%	?	i	-0.2
CC(C)(C)c1ccc(OCCCN2CCCC2)cc1	?	38.2*	-5.2%	2.9%	-17.2%	-0.2
CC(C)C[C@H]1CN(CCCC[C@@H]2CNC(=O)C(=O)N2CC2CCCCC2)C(=O)C(=O)N1CCc1ccccc1	15.5%	/	-5.8%	5.3%	7.2%	/
Cc1c(NC(=O)/C=C/c2ccc(S(=O)(=O)N3CCOCC3)cc2)c(=O)n(-c2ccccc2)n1C	10.9%	33.7*	5.9%	-0.9%	-1.9%	0.5
CCN1CCN(c2ccc(S(=O)(=O)N3CCCCC3)cc2NC(=O)/C=C/c2cc(OC)ccc2OC)CC1	-26.4%	30.0*	-4.1%	-1.7%	25.5%	0.6
CCCNC(=O)c1cccc(Cn2nc(C)c(Br)c2C)c1	?	-11.0	0.1%	-12.8%	-26.8%	-0.1
COC(=O)c1ccc(/C=N/OCC(=O)NC2CCCCCCC2)cc1	12.6µM*	11.3	9.1%	-3.2%	i	-0.8
N#Cc1ccccc1Oc1ccccc1C=O	?	0.9	-5.8%	-10.9%	-12.7%	1.7
CCOC(=O)N1CCN(c2nc(-c3ccccc3)c3cc(C)ccc3n2)CC1	7.1%	-2.4	8.5%	56.2%	-1.6%	-0.5
Cc1cccc(C)c1OCc1cc(C(=O)N(Cc2c(C)nn(C)c2C)C2CC2)no1	7.94µM*	-7.6	4.0%	-11.6%	-29.7%	-0.3
COc1cccc(CN(Cc2ccco2)C(c2ccc(F)cc2)c2nnnn2C(C)(C)C)c1 (configuration not stated)	10µM*	-3.8	-27.7%	3.1%	-12.9%[57.5 µM]	-1.1
COC(=O)c1scc(-c2ccc(C)cc2)c1S(=O)(=O)Nc1cc(Cl)ccc1C	?	3.1	/	-4.5%	-0.4%	0.6
O=C(/C=C/c1ccc2c(c1)OCO2)Nc1cccnc1	10µM*	-0.5	-7.7%	-15.0%	-43.2%	0.2
O=C(COC(=O)Cn1cnc2ccccc2c1=O)NCc1ccccc1	2.2%	8.5	-8.4%	19.7%	-21.6%	0.3
O=C(c1ccc(N2CCCCC2)c([N+](=O)[O-])c1)N1CCOCC1	0.0%	-0.3	4.9%	?	i	-1.1
Cc1cc(N2CCN(Cc3nc(-c4ccc(F)cc4)oc3C)CC2)cc(C)n1	4.47µM*	-6.5	8.6%	-25.5%	i	0.1
CC(C)(C)NC(=O)CN(Cc1ccc2c(c1)OCO2)C(=O)CCC(=O)Nc1nccs1	0.8%	35.8*	4.8%	0.9%	-7.0%	0.3
COc1ccc(Cn2c(CO)cnc2SCC(=O)Nc2ccc3c(c2)OCCO3)cc1	-4.9%	-1.2	12.5%	-10.1%	-17.1%	0.0
COc1ccc(C(=O)NOCc2ccccc2)cc1	3.16µM*	5.4	-6.8%	2.0%	-9.3%	0.4
